# Results with a measured potency or affinity are listed apart.
# System: Candida albicans
# Conditions: Concentration 32 ug.mL-1; ASSAY_TEST Inhibition of Fungal Growth; detection method Absorption (OD530)
row,Structure (SMILES),Inhibition [%]
1,Cc1ccc(-c2ccc3nnc(CCC(=O)NCc4ccc(C(F)(F)F)cc4)n3n2)cc1C,2.25
2,O=C(Cn1nc2ccc(-c3ccccc3)nn2c1=O)Nc1cccc(Cl)c1,18.56
3,CCOc1ccc(-c2nc(CSc3nc4ccccc4n4c(C)nnc34)c(C)o2)cc1,1.94
4,O=C(Cn1nc2c(Oc3ccc(Cl)cc3)nccn2c1=O)Nc1ccc2c(c1)OCO2,2.32
5,CCc1nnc2ccc(S(=O)(=O)N(Cc3ccccc3F)c3ccc(OC)cc3)cn12,3.86
6,COc1ccc(C)cc1NC(=O)Cn1nc2ccc(SCc3ccc(Cl)cc3)nn2c1=O,31.09
7,Cc1ccc(Oc2nccn3c(=O)n(CC(=O)Nc4cccc(Br)c4)nc23)cc1,24.3
8,O=c1c2nn(Cc3ccccc3Cl)c(=O)n2ccn1-c1ccccc1,1.76
9,Cc1cccc(C)c1NC(=O)Cn1nc2n(C)c(=O)c3c(c(-c4ccccc4)cn3C)n2c1=O,0.83
10,CCc1ccc(N(Cc2ccc(Cl)cc2)S(=O)(=O)c2cccn3c(C)nnc23)cc1,3.63
11,Cc1ccc(-c2cc3c4nn(CC(=O)Nc5ccc6c(c5)OCO6)c(=O)n4ccn3n2)cc1C,33.95
12,CC(C)c1ccc(N(Cc2cccc(Cl)c2)S(=O)(=O)c2cccn3cnnc23)cc1,3.48
13,O=C(Cn1nc2nc(Nc3ccc(F)cc3)ccn2c1=O)N1CCCc2ccccc21,2.56
14,C=Cc1ccc(CN(c2ccc(CC)cc2)S(=O)(=O)c2cccn3c(C)nnc23)cc1,4.32
15,O=C(CCc1nnc2c(N3CCCCC3)nc3ccccc3n12)NCc1ccccc1F,1.76
16,O=S(=O)(c1ccc2nncn2c1)N(Cc1ccccc1F)c1ccc2c(c1)OCO2,1.66
17,Cc1ccc(NC(=O)CSc2nnc3c4cc(-c5ccccc5)nn4ccn23)c(C)c1,4.18
18,O=C(CSc1nnc2c(=O)n(-c3ccccc3)ccn12)Nc1ccc(Br)cc1,2.41
19,COc1ccc(NC(=O)Cn2nc3c(Sc4ccccc4)nccn3c2=O)cc1,1.47
20,CCN(C(=O)Cn1nc2nc(Nc3ccc(F)cc3)ccn2c1=O)c1ccccc1,1.18

row,Structure (SMILES),Inhibition [%]
1,CC(=O)c1ccc(N2CCN(C(=O)CCc3nnc4c5cc(-c6ccccc6)nn5ccn34)CC2)cc1,3.08
2,O=C(Cn1nc2ccc(SCc3ccc(Cl)cc3)nn2c1=O)NCc1ccc2c(c1)OCO2,13.27
3,Cc1ccc(NC(=O)Cn2nc3c(Sc4ccccc4)nccn3c2=O)c(C)c1,3.33
4,CSc1cccc(NC(=O)Cn2nc3ccc(-c4ccccc4)nn3c2=O)c1,3.96
5,COC(=O)c1ccccc1NC(=O)Cn1nc2c3sc(N4CCCC4)nc3ncn2c1=O,3.62
6,CC(C)c1nnc2c(=O)n(CC(=O)Nc3ccc4c(c3)OCO4)c3ccccc3n12,6.2
7,O=C(Cn1nc2ccc(SCc3ccc(Cl)cc3)nn2c1=O)Nc1ccc2c(c1)CCC2,7.4
8,Cc1cc(C)c(NC(=O)Cn2c(=O)c3nnc(C(C)C)n3c3ccccc32)c(C)c1,4.09
9,CCOC(=O)c1ccc(NC(=O)Cn2nc3c(Oc4ccccc4)nccn3c2=O)cc1,-0.16
10,COc1ccc(C)cc1NC(=O)Cn1nc2c3cc(-c4ccc(Cl)cc4)nn3ccn2c1=O,-1.06
11,COc1cccc(Sc2nc3ccccc3n3c(=O)n(CC(=O)Nc4cc(C)cc(C)c4)nc23)c1,5.74
12,Cc1nnc2c(SCC(=O)N3CCN(c4ccc(F)cc4)CC3)nc3ccccc3n12,2.24
13,COCCCNC(=O)CSc1nnc2c(=O)n(Cc3ccc(F)cc3)ccn12,2.6
14,COc1cccc(-c2nc(CSc3nc4ccccc4n4c(C(C)C)nnc34)c(C)o2)c1OC,-0.24
15,Cc1ccc(NC(=O)CSc2nc3ccccc3n3c(C)nnc23)c(Br)c1,22.27
16,CCCCc1ccc(NC(=O)Cn2c(=O)c3nnc(CCC)n3c3ccccc32)cc1,4.08
17,O=S(=O)(c1cccn2cnnc12)N(Cc1ccc(F)cc1)c1ccc(F)c(F)c1,2.27
18,COc1cccc(Sc2nc3ccccc3n3c(=O)n(CC(=O)Nc4ccc(Cl)cc4)nc23)c1,36.59
19,Cc1ccc(-c2cc3c4nn(CC(=O)Nc5ccccc5C)c(=O)n4ccn3n2)cc1C,19.26

# System: Cryptococcus neoformans
# Conditions: Concentration 32 ug.mL-1; ASSAY_TEST Inhibition of Fungal Growth; detection method Resazurin; Absorption (OD600-OD570); plate type 384well; NBS; CORNING #3640
row,Structure (SMILES),Inhibition [%]
1,Cc1ccc(-c2ccc3nnc(CCC(=O)NCc4ccc(C(F)(F)F)cc4)n3n2)cc1C,-1.58
2,O=C(Cn1nc2ccc(-c3ccccc3)nn2c1=O)Nc1cccc(Cl)c1,-15.44
3,CCOc1ccc(-c2nc(CSc3nc4ccccc4n4c(C)nnc34)c(C)o2)cc1,-16.17
4,O=C(Cn1nc2c(Oc3ccc(Cl)cc3)nccn2c1=O)Nc1ccc2c(c1)OCO2,-10.77
5,CCc1nnc2ccc(S(=O)(=O)N(Cc3ccccc3F)c3ccc(OC)cc3)cn12,-4.31
6,COc1ccc(C)cc1NC(=O)Cn1nc2ccc(SCc3ccc(Cl)cc3)nn2c1=O,-20.73
7,Cc1ccc(Oc2nccn3c(=O)n(CC(=O)Nc4cccc(Br)c4)nc23)cc1,-18.68
8,O=c1c2nn(Cc3ccccc3Cl)c(=O)n2ccn1-c1ccccc1,-8.76
9,Cc1cccc(C)c1NC(=O)Cn1nc2n(C)c(=O)c3c(c(-c4ccccc4)cn3C)n2c1=O,-9.16
10,CCc1ccc(N(Cc2ccc(Cl)cc2)S(=O)(=O)c2cccn3c(C)nnc23)cc1,-5.55
11,Cc1ccc(-c2cc3c4nn(CC(=O)Nc5ccc6c(c5)OCO6)c(=O)n4ccn3n2)cc1C,-8.66
12,CC(C)c1ccc(N(Cc2cccc(Cl)c2)S(=O)(=O)c2cccn3cnnc23)cc1,-7.96
13,O=C(Cn1nc2nc(Nc3ccc(F)cc3)ccn2c1=O)N1CCCc2ccccc21,-7.45
14,C=Cc1ccc(CN(c2ccc(CC)cc2)S(=O)(=O)c2cccn3c(C)nnc23)cc1,-7.66
15,O=C(CCc1nnc2c(N3CCCCC3)nc3ccccc3n12)NCc1ccccc1F,-9.32
16,O=S(=O)(c1ccc2nncn2c1)N(Cc1ccccc1F)c1ccc2c(c1)OCO2,-6.91
17,Cc1ccc(NC(=O)CSc2nnc3c4cc(-c5ccccc5)nn4ccn23)c(C)c1,-18.24
18,O=C(CSc1nnc2c(=O)n(-c3ccccc3)ccn12)Nc1ccc(Br)cc1,-15.78
19,COc1ccc(NC(=O)Cn2nc3c(Sc4ccccc4)nccn3c2=O)cc1,-16
20,CCN(C(=O)Cn1nc2nc(Nc3ccc(F)cc3)ccn2c1=O)c1ccccc1,-4.45

row,Structure (SMILES),Inhibition [%]
1,CC(=O)c1ccc(N2CCN(C(=O)CCc3nnc4c5cc(-c6ccccc6)nn5ccn34)CC2)cc1,-8.28
2,O=C(Cn1nc2ccc(SCc3ccc(Cl)cc3)nn2c1=O)NCc1ccc2c(c1)OCO2,-15.83
3,Cc1ccc(NC(=O)Cn2nc3c(Sc4ccccc4)nccn3c2=O)c(C)c1,-10.8
4,CSc1cccc(NC(=O)Cn2nc3ccc(-c4ccccc4)nn3c2=O)c1,-8.45
5,COC(=O)c1ccccc1NC(=O)Cn1nc2c3sc(N4CCCC4)nc3ncn2c1=O,-7.62
6,CC(C)c1nnc2c(=O)n(CC(=O)Nc3ccc4c(c3)OCO4)c3ccccc3n12,-25.4
7,O=C(Cn1nc2ccc(SCc3ccc(Cl)cc3)nn2c1=O)Nc1ccc2c(c1)CCC2,-25.38
8,Cc1cc(C)c(NC(=O)Cn2c(=O)c3nnc(C(C)C)n3c3ccccc32)c(C)c1,-5.77
9,CCOC(=O)c1ccc(NC(=O)Cn2nc3c(Oc4ccccc4)nccn3c2=O)cc1,-7.75
10,COc1ccc(C)cc1NC(=O)Cn1nc2c3cc(-c4ccc(Cl)cc4)nn3ccn2c1=O,-27.09
11,COc1cccc(Sc2nc3ccccc3n3c(=O)n(CC(=O)Nc4cc(C)cc(C)c4)nc23)c1,-11.67
12,Cc1nnc2c(SCC(=O)N3CCN(c4ccc(F)cc4)CC3)nc3ccccc3n12,-2.43
13,COCCCNC(=O)CSc1nnc2c(=O)n(Cc3ccc(F)cc3)ccn12,-25.66
14,COc1cccc(-c2nc(CSc3nc4ccccc4n4c(C(C)C)nnc34)c(C)o2)c1OC,-8.54
15,Cc1ccc(NC(=O)CSc2nc3ccccc3n3c(C)nnc23)c(Br)c1,-9.59
16,CCCCc1ccc(NC(=O)Cn2c(=O)c3nnc(CCC)n3c3ccccc32)cc1,-20.48
17,O=S(=O)(c1cccn2cnnc12)N(Cc1ccc(F)cc1)c1ccc(F)c(F)c1,-6.23
18,COc1cccc(Sc2nc3ccccc3n3c(=O)n(CC(=O)Nc4ccc(Cl)cc4)nc23)c1,-25.56
19,Cc1ccc(-c2cc3c4nn(CC(=O)Nc5ccccc5C)c(=O)n4ccn3n2)cc1C,-10.57

# From ChEMBL document CHEMBL4513146, “CO-ADD screening of Karazin Kharkiv National University (Ukraine) compounds”
